Several values for one entry are separate records, joined by “and”; a condition that tells them apart may be missing. Equal values may be shown once. Screen size: about 16,000 compounds; about 2,600 (16%) were called active. Inconclusive results (about 20%) are left out. The call rests on the fitted dose curve; in most records, active means well fitted curve in the direction sought with a large enough effect; inconclusive means small, poorly fitted or top-dose-only effect, or effect the other way; inactive means no such curve, though single readings can be large or run the other way. These entries were drawn from the full list.
On the % scale 0 is the no-effect control and ±100 the full control effect.

The target of this assay is Cytochrome P450 2D6 (Homo sapiens) (UniProt P10635). Description: Cytochrome panel assay with activity outcomes. The following applies: recombinant CYP, pro-luciferin dealkylation, luminescence, p450-cyp2d6; series mostly up to 57.1 µM; activity, negative = inhibition: at the top concentration.
Sequence of Cytochrome P450 2D6 (Homo sapiens) (P10635 whole entry, looked up): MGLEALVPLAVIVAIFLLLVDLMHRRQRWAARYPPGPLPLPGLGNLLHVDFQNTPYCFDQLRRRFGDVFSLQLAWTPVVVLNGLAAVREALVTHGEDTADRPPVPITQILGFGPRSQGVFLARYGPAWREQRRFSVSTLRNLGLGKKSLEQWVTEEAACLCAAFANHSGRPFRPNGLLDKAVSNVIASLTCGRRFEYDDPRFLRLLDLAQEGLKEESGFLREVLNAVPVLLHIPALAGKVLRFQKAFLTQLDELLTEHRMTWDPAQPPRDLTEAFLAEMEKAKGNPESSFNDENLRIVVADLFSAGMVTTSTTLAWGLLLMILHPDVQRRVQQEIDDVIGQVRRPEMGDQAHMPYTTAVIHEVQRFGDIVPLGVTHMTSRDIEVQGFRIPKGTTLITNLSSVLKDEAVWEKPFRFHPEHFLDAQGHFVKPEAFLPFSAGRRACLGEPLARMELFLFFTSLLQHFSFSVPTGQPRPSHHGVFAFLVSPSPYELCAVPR
Turning to `O=C(NNC(=O)c1ccccc1-n1cccc1)c1ccccc1`, the “activity, negative = inhibition” value is -24.4% (inactive).

In the case of `CCCOc1ccc(/C=C/C(=O)Nc2ccc([N+](=O)[O-])cc2C)cc1OC`, the “activity, negative = inhibition” value was 3.41% (inactive). On the same count and under the same terms, with `C=CCNC(=O)c1ccc2nc(-c3ccccc3)c(-c3ccccc3)nc2c1` the figure was -22.7% (inactive). For the compound `CC(C)(C)c1ccc(O)c(CN(Cc2c(O)ccc3ccccc23)C2CCCCC2)c1`, the AC50 is 0.794 µM (active).

For `COc1ccc(COC(=O)N/N=C2/C[C@@H](O)[C@@H](O)[C@@H]3[C@@H]4C(=O)N(C(C)(C)C)C(=O)[C@H]4CC[C@@H]23)cc1`, the activity, negative = inhibition is 12.5% [at 11.4 µM] (inactive).

On to `Cn1c(N)nc2c(nc(OCc3ccccc3)n2[C@@H]2O[C@H](CO)[C@@H](O)[C@@H]2O)c1=O`, for which the activity, negative = inhibition is 9.24% [at 11.4 µM] (inactive). For `O=C(N/N=C\c1ccc(-c2ccccc2[N+](=O)[O-])o1)C1COc2cc3ccccc3cc2O1` (stereo not given), the “activity, negative = inhibition” value is 4.5% (inactive). Regarding `COC(=O)N1CCC2(CCN(C(=O)Nc3ccccc3)CC2)CC1`, the “activity, negative = inhibition” value was -11.2% (inactive). For the compound `Cc1ccc(N=CC2=C(O)CC(c3ccco3)CC2=O)cc1` (stereo not given), the “activity, negative = inhibition” value was -7.41% (inactive). As to `CCCCc1c(O)nc(SCCN(C)C)n(-c2ccccc2)c1=O`, the “activity, negative = inhibition” value is -18.2% (inactive).

Take `Cc1ccc(C(C(=O)NCc2ccco2)N(C(=O)CNC(=O)c2cccs2)c2ccc(C)cc2)cc1` (stereo not given): the “activity, negative = inhibition” value is 6.82% (inactive). For `Cc1ccc(C(=O)C(OC(=O)CN2C(=O)c3ccccc3C2=O)c2ccccc2)cc1` (stereo not given), the “activity, negative = inhibition” value was 8.39% (inactive). With `O=C(NCCN1CCN(C(=O)C(c2ccccc2)c2ccccc2)CC1)C(=O)Nc1ccccc1`, the “activity, negative = inhibition” value is -10% (inactive).

Turning to `CO[C@H]1COC(=O)[C@H](C)NC(=O)C/C=C\[C@@H](C)[C@@H](NS(=O)(=O)c2ccc(C)cc2)COC(=O)[C@H](OCc2ccccc2)/C=C\[C@@H]1C`, the activity, negative = inhibition was -11.2% [at 11.4 µM] (inactive). Still for that read-out and setting: the result for `COc1cc(Br)c(C(C)NC(=O)c2cccc(Br)c2)cc1OC` (stereo not given) reads -16.8% (inactive); that for `COCCn1c(=O)c(-c2cccc(C#N)c2)nc2cnc(Oc3ccccc3)nc21`, -3.81% (inactive).

With `CC1(C)Cc2ccccc2C(NNC(=O)c2ccncc2)=N1`, the concentration at half-maximal activity (AC50) is 7.94 µM (active). `Cc1c(N(C)C)c(=O)n(-c2ccccc2)n1C`: the activity, negative = inhibition is 1.13% [at 25.6 µM] (inactive).

Turning to `CC(C)(C)C(=O)N1CCC(O)(CS(=O)(=O)Cc2ccc(Cl)cc2)CC1`, the “activity, negative = inhibition” value was -2.72% (inactive).

Turning to `COc1ccc(O[C@H]2C=C[C@@H](c3ccccc3)O[C@@H]2CON=C(C)C)cc1`, the activity, negative = inhibition was -3.07% [at 11.4 µM] (inactive).

On to `Cc1cc(=O)oc2cc(O)c(CN(C)CC(=O)O)cc12`, for which the “activity, negative = inhibition” value was -1.55% [at 11.4 µM] (inactive). As to `CO[C@@H]1COC(=O)C/C=C\[C@H](C)[C@H](OC)COC(=O)[C@H]2CCCN2C(=O)C/C=C\[C@H]1C`, the “activity, negative = inhibition” value is 6.57% [at 11.4 µM] (inactive). For the compound `CCN1C(=O)[C@H]2[C@H]3[C@H](O)[C@H](O)C/C(=N/O[C@@H](C)c4cn([C@H](CO)Cc5ccccc5)nn4)[C@@H]3CC[C@@H]2C1=O`, the activity, negative = inhibition was 6.53% [at 11.4 µM] (inactive) and -9.99% [at 11.4 µM] (inactive). As to `COCCN=C1Sc2nc3c(C)cccc3cc2CN1Cc1ccco1`, the AC50 is 14.1 µM (active). For the compound `Cn1cccc1C(=O)N1CCC2(CC1)CN(c1ccncc1)C2`, the “activity, negative = inhibition” value was -7.3% (inactive). Take `COC(=O)Cn1c(CN(Cc2ccccc2)Cc2ccccc2)nc2c1c(=O)[nH]c(=O)n2C`: the “activity, negative = inhibition” value was -9.02% (inactive).

As for `Cc1cnc(CNc2ccnc(-c3ccccc3Cl)n2)cn1`, the “activity, negative = inhibition” value was -5.09% (inactive). Regarding `COc1ccc(-n2c(=O)c(CCc3ccccc3)nc3cnc(N4CCN(C)CC4)nc32)cc1`, the “activity, negative = inhibition” value was -5.66% (inactive). Still for that read-out and setting: with `Cc1cccc[n+]1CC(=O)Nc1ccc([N+](=O)[O-])cc1Cl` the figure was -9.2% (inactive). Turning to `CCc1nc(SCC(=O)NCCc2ccccc2)c2oc3ccccc3c2n1`, the “activity, negative = inhibition” value was -12.7% (inactive).

On to `CC(C)Nc1nc(NC(C)(C)C)nc(Oc2ccc(=O)n(-c3ccccc3)n2)n1`, for which the “activity, negative = inhibition” value was -18.2% (inactive). The same measure, in the same setting: with `Cc1nc(SCC(=O)c2ccc(Cl)s2)c2oc3ccccc3c2n1` the figure was 15.2% (inactive); with `CC(=O)NCc1c(Cl)cccc1-n1cccc1`, -25.8% (inactive). As usually defined, the AC50 is the concentration at which the activity in the assay is half-maximal. With `COc1ccccc1NC(=O)c1ccc(-n2cccn2)nc1`, the concentration at half-maximal activity (AC50) is 7.94 µM (active). Consider `CN(C)c1ccc(-c2cncnc2Nc2ccc(F)cc2)cc1`, for which the AC50 was 25.1 µM (active). Regarding `Cc1ccc(NC(=O)c2sc3nc[nH]c(=O)c3c2C)c(C)c1`, the “activity, negative = inhibition” value was -18.3% (inactive). Same read-out and setting: the result for `CCOc1ccccc1NC(=O)C1=C(C)NC(=O)NC1c1cccc(OC)c1OC` (stereo not given) reads -5.38% (inactive); that for `COc1ccc(NC(=O)C2(c3ccc(NC(=O)c4ccc(C)cc4)cc3)CCCC2)cc1`, -1.99% (inactive); that for `Clc1ccc(Nc2ncn[nH]2)cc1`, 11% (inactive). Consider `Cc1ccc([C@@]2(C)CC/C(=N/N=C3\CC[C@](C)(c4ccc(C)c(C)c4)c4cc(C)c(C)cc43)c3cc(C)c(C)cc32)cc1C`, for which the activity, negative = inhibition is -2.73% [at 11.4 µM] (inactive).

`O=S(=O)(/N=C(/Nc1ccc(F)cc1F)c1ccc(Cl)cc1)c1ccccc1`: the “activity, negative = inhibition” value is 11.4% (inactive). Turning to `COc1ccc(C(=O)OC(C)CN2CCN(C)CC2)cc1OC` (stereo not given), the AC50 was 3.55 µM (active). Regarding `COc1ccc2[nH]cc(CCNc3nc(-c4cccnc4)nc4ccccc34)c2c1`, the AC50 was 6.31 µM (active). As for `COc1ccc(-n2c(=O)c(C)nc3cnc(Nc4cccc(OC)c4)nc32)cc1`, the “activity, negative = inhibition” value is -12.9% (inactive). The same measure, in the same setting: the result for `COc1ccc(NS(=O)(=O)c2ccc(NC(=O)c3cnn4c(C(F)F)cc(-c5ccc(C)cc5)nc34)cc2)cc1` reads 4.09% (inactive). Still for that read-out and setting: with `COc1ccccc1NC(=O)CN1CCN(c2ccccc2F)CC1` the figure was -23.7% (inactive). Take `O=C(c1cccc(F)c1)N1CCC2(CCN(Cc3ccccc3)CC2)CC1`: the half-maximal activity concentration (AC50) was 7.94 µM (active).

As to `C=CCOc1ccc2cccc(/C=N/NC(=O)c3cc4cc([N+](=O)[O-])ccc4s3)c2c1`, the “activity, negative = inhibition” value was -6.69% (inactive). Same read-out and setting: with `CC1=NN(c2ccccc2)C(=O)C1` the figure was -20.1% (inactive).

As to `CCOC(=O)c1sc(C)c(C(=O)NCC(C)(C)CN(C)C)c1N`, the AC50 was 1.78 µM (active).

The values above are taken from PubChem BioAssay AID1851 (National Center for Advancing Translational Sciences (NCATS), 2009).
